# Experimental data reported in article PMC5540273 (PLoS ONE, 2017).
# Columns and labels:
# Details in all cases: concentration: 1 μM, replicates: in singlicate; n = 1
# [1] = tested on: EPHA2
# [2] = tested on: EPHA3
# [3] = tested on: EPHA4
# [4] = tested on: EPHA5
# [5] = tested on: EPHA6
# [6] = tested on: EPHA7
# [7] = tested on: EPHA8
# [8] = tested on: EPHB1
# [9] = tested on: EPHB2
# [10] = tested on: EPHB3
# [11] = tested on: EPHB4
# [12] = tested on: EPHB6
# [13] = tested on: ERBB2
# [14] = tested on: ERBB3
# [15] = tested on: ERBB4
# [16] = tested on: T1, ERK1
# T1 construct: gene MAPK3
# [17] = tested on: T2, ERK2
# T2 construct: gene MAPK1
# [18] = tested on: T3, ERK3
# T3 construct: gene MAPK6
# [19] = tested on: T4, ERK4
# T4 construct: gene MAPK4
# [20] = tested on: T5, ERK5
# T5 construct: gene MAPK7
# 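Note: KINOMEscan kinase panel screen.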
Compound,%Inh [1] [%],%Inh [2] [%],%Inh [3] [%],%Inh [4] [%],%Inh [5] [%],%Inh [6] [%],%Inh [7] [%],%Inh [8] [%],%Inh [9] [%],%Inh [10] [%],%Inh [11] [%],%Inh [12] [%],%Inh [13] [%],%Inh [14] [%],%Inh [15] [%],%Inh [16] [%],%Inh [17] [%],%Inh [18] [%],%Inh [19] [%],%Inh [20] [%]
COc1ccc2cc(-c3nc(-c4ccccc4C(C)C)[nH]c3-c3ccncc3)ccc2c1 [SB-660566],0,0,25,0,30,15,13,4,15,28,6,0,5,0,52,0,0,0,15,0
Fc1ccc(-c2nc3n(c2-c2ccncc2)CCS3)cc1 [GI98581],12,0,0,10,19,4,11,9,15,19,2,7,0,3,8,10,25,5,0,0
FC(F)(F)c1ccccc1-c1cc(-c2c[nH]nc2-c2ccccn2)ccn1 [GW679396],0,0,2,0,0,6,17,24,7,2,0,100,8,0,0,0,0,11,21,0
Fc1ccc(-c2nc[nH]c2-c2ccncc2)cc1 [SB-217360],0,9,4,0,1,0,5,1,0,0,0,3,41,5,10,2,0,0,12,0
O=C(Nc1n[nH]c2nc(-c3ccco3)c(Br)cc12)C1CCN(Cc2ccccc2)C1.O=C(O)[C@H](O)[C@@H](O)C(=O)O (centres unmarked) [SB-742034],0,16,1,6,0,7,0,7,17,11,0,34,0,0,13,8,1,0,0,0
COc1ccc(Nc2nccc(N3CCC(NC(=O)c4cc5ccccc5s4)C3)n2)cc1 (centres unmarked) [GSK1379738],0,0,8,0,1,7,13,20,12,11,0,17,1,8,0,0,0,0,15,0
COc1ccc(-c2coc3ccc(-c4nnc(C)o4)cc23)cc1,8,17,33,0,26,0,0,0,12,31,24,0,0,0,0,0,0,0,1,1
COC(=O)c1cccc(NC(=O)NC2CCN(c3ccnc(Nc4ccc(OC)cc4)n3)C2)c1 (centres unmarked) [GSK1379746],6,0,4,0,0,3,12,21,8,5,19,37,65,24,23,0,0,5,2,6
COc1ccc(Nc2nccc(N3CCC(NC(=O)C(C)c4ccc(Cl)cc4)C3)n2)cc1 (centres unmarked) [GSK1379735],25,9,14,0,11,18,17,13,0,9,7,18,11,9,0,0,0,0,0,0
Cc1ccc(NC(=O)Nc2ccc(Cl)cc2)cc1-c1ccc(C(=O)Nc2ccncc2)cc1 [GSK1398472],43,0,41,2,36,7,34,16,11,25,23,2,25,0,0,0,0,15,3,0
